CYP2C9 activ = activators of human CYP2C9. recombinant CYP2C9, luciferin-H conversion, luminescence; stronger effect = higher value; factor 1 = untreated enzyme, 0 = blocked. hit rate 1.4% among 96,000. activation factor at 5 µM. P11712;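 active = activation factor of 2 or more for CYP2C9 at a 5 µM dose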;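 note: 0 = sulfaphenazole-blocked wells and 1 = vehicle-only wells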
Target sequence (P11712 whole entry, looked up): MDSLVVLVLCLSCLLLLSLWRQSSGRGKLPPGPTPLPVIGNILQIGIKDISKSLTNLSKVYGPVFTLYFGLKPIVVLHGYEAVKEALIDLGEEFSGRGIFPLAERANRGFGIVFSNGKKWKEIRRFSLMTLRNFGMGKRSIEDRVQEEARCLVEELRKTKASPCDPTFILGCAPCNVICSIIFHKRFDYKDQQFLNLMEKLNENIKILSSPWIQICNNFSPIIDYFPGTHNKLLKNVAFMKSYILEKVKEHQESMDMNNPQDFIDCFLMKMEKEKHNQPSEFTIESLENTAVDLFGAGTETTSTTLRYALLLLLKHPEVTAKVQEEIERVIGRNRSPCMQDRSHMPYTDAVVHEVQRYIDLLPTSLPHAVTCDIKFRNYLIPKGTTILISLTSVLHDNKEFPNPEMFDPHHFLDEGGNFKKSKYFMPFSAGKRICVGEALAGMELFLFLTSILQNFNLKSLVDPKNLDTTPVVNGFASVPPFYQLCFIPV
Cav3 T inh = inhibitors of human Cav3.2 T-type calcium channel. AID 449739. hit rate 4% among 100,000. Cav3.2-expressing cells, Fluo-4 calcium fluorescence FDSS; stronger effect = lower value. O95180. B-score at 10 µM;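 active = single-dose well whose peak fluorescence ratio is a statistical outlier from its plate by either plate-standardised score or position-corrected B-score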
CYP2C19 inhib = inhibitors of human CYP2C19. P33261. CYP2C19 Supersomes, luciferin-H EGE luminescence, 30 min. inhibition, % at 5 µM. hit rate 21% among 96,000. AID 778;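 active = CYP2C19 inhibition above a set limit at 5 µM in the primary screen, cut at about 50% in these data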;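 note: plate controls were negative control wells for no effect and 2.5 mM tranylcypromine positive control for full effect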
CYP2C9 inhib = blocks human cytochrome P450 2C9; P11712; CYP2C9 Supersomes, luciferin-H conversion, luminescence; inhibition, % at 5 µM; hit rate 20% among 96,000; AID 777;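 active = blocking of liver enzyme CYP2C9 beyond about 50% at 5 µM, limit read from the data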
CYP2C19 act = activators of human cytochrome P450 2C19 | activation factor at 5 µM | recombinant CYP2C19, luciferin-H EGE luminescence; stronger effect = higher value; 0 = fully inhibited enzyme, 1 = untreated enzyme | 96,000 tested, under 10 active | P33261;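 active = activation factor of at least 2 at 5 µM in the primary screen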;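 note: 0 = wells with 2.5 mM tranylcypromine and 1 = vehicle-only wells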
The depositor's hits bear a star; . = no result given. An excerpt weighted towards active compounds, which were near 27% of everything screened.

SMILES	CYP2C9 activ	Cav3 T inh	CYP2C19 inhib	CYP2C9 inhib	CYP2C19 act
CCOC(=O)N1CCC(NC(=O)CCc2nc(-c3ccccc3F)no2)CC1	0.4	0.014	60*	59*	0.4
C=CCN1C=C2C(=O)C(C)(OC(=O)c3ccco3)C(=O)C(C=C)=C2C=C1C1CC1 (stereo not drawn)	.	-1.4	.	.	.
O=C(CCCn1c(=O)[nH]c2cc(Cl)ccc2c1=O)N1CCN(c2ccc([N+](=O)[O-])cc2)CC1	1	0.64	-16	-4	1.2
COc1ccc(-c2oc3ncn4nc(Cc5ccccc5)nc4c3c2-c2ccc(OC)cc2)cc1	0.7	-1.6	16	34	0.8
CCn1cc(SCC(=O)N2CCOCC2)c2ccccc21	1	0.16	59*	0	0.4
CCOc1ccc(CCNC(=O)CN2CCN(Cc3ccccc3C)C2=O)cc1OCC	0.6	0.046	36	36	0.6
CCOc1ccccc1-c1nc(-c2ccc(C)nc2OC)no1	1.3	-0.82	13	-30	0.9
O=C(CSc1nc2ccccc2c(=O)n1CCCC(=O)N1CCCC1)NCc1ccco1	0.6	1.7	65*	43	0.4
Oc1ccc(/C=N/Nc2nccnc2Cl)cc1	0	1.1	98*	100*	0
COc1ccc(/C=N/n2c(SC)nnc(C(C)(C)C)c2=O)c(OC)c1	1	-0.82	5	0	0.9
C[C@@H]1CC[C@@]2(O[C@@H](CCO)C[C@@H](O)[C@@H]2O)O1	.	-0.038	.	.	.
N#CCC(=O)N/N=C/c1ccc(OS(=O)(=O)c2ccccc2)cc1	0.9	0.0038	20	8	0.8
CC(/C=C1\N=C(SCc2ccccc2Cl)SC1=O)=C\c1ccccc1	0.7	-0.14	24	30	0.8
COc1ccccc1C(=O)NC(CCSC)C(=O)OCC(=O)NC(=O)NCc1ccco1 (stereo not drawn)	0	0.42	18	97*	0.8
CN(C(=O)CSc1nc(-c2ccc(F)cc2)cs1)C1CCS(=O)(=O)C1 (stereo not drawn)	3.6*	0.36	37	-264	0.6
COc1c2occc2c(OC)c2c(=O)cc(C(F)(F)F)oc12	0.8	1.1	48	19	0.5
CC(C)CC1(C)NC(=O)N(CCN2C(=O)c3ccccc3C2=O)C1=O (stereo not drawn)	0.5	-0.6	75*	48	0.2
CCOc1ccc2nc(SCC(=O)NCc3ccc4c(c3)OCO4)[nH]c2c1	0.3	-2.8	24	68*	0.8
O=C(CCCCCn1c(SCc2ccncc2)nc2ccccc2c1=O)NCc1ccco1	.	-2.3	.	.	.
Cc1ccc(-c2noc(CCC(=O)Nc3ccccc3C)n2)cc1	0.6	-0.81	20	37	0.8
CC1CCN(c2ccc(C(=O)NCc3cccs3)cn2)CC1	0.7	-1.2	5	26	1
O=C1CC(N2CCC(Cc3ccccc3)CC2)C(=O)N1CCc1ccccc1 (stereo not drawn)	0.8	-0.77	26	16	0.7
O=C(CC(c1ccccc1)c1cc(Br)ccc1O)NCCN1CCOCC1 (stereo not drawn)	0.4	0.78	85*	56*	0.2
Cc1cc(C)cc(Nc2cc(C)nc3nc(C)nn23)c1	0.9	1.1	-9	10	1.1
COC(=O)N1CCN(c2ccc(Cl)c(Cl)c2)CC1	0.7	-1.1	66*	28	0.3
SMILES	CYP2C9 activ	Cav3 T inh	CYP2C19 inhib	CYP2C9 inhib	CYP2C19 act
O=C(Nc1ccncc1)c1cccs1	0.5	0.69	47	52*	0.5
Cc1nc(-c2cccc(S(=O)(=O)N3CCCCCC3)c2)cs1	0.3	-3.5	95*	66*	0.1
CN(C)S(=O)(=O)c1ccc(C(=O)Nc2ccc(CCC(=O)N3CCCC3)cc2)cc1	0.4	1.2	16	59*	0.8
Nn1cnnc1N/N=C/c1cc(Br)cc(Br)c1O	0.6	.	4	44	1
Cn1c(-c2ccc(F)cc2)cnc1NCc1ccccc1	1	0.42	32	3	0.7
N#CCCN(C1CCCCC1)S(=O)(=O)CCOc1ccccc1	0.7	-1.1	36	26	0.6
COc1cccc(-n2nnnc2SCC(=O)NCc2ccc3c(c2)OCO3)c1	0.4	.	88*	60*	0.1
CCOC(=O)C(C)Sc1nc2ccccc2c(=O)n1CC (stereo not drawn)	0.4	.	77*	63*	0.2
COc1ccc(OC)c(S(=O)(=O)N(C)CC(=O)O)c1	0.9	0.65	10	8	0.9
Cc1ccc(S(=O)(=O)N[C@H](C(=O)N2CCC(C(=O)NCC(=O)O)CC2)C(C)C)cc1	0.8	0.031	9	23	0.9
CCO[C@H]1OC(C(=O)N2CCN(C)CC2)=C[C@@H](C)[C@@H]1CCCO	.	0.24	.	.	.
CCCN(CCC)S(=O)(=O)c1ccc(NS(=O)(=O)c2ccc(F)cc2)cc1	0.1	-3.9*	46	92*	0.5
CCCCNc1cc(C)nc(N2CCOCC2)n1	1	0.21	25	5	0.7
Cc1ccccc1NC(=S)NNc1ncc(C(F)(F)F)cc1Cl	1.2	0.64	77*	-17	0.2
COc1ccc(S(=O)(=O)N2CCc3ccccc3C2)cc1OC	2.4*	0.073	91*	-142	0.1
Cc1ccc(-n2nnnc2SCC(=O)NNC(=O)c2ccco2)cc1C	2*	0.16	-2	-95	1
COc1ccccc1C1C=C(c2ccc(C)cc2)Nc2nnnn21 (stereo not drawn)	0.3	-1.6	85*	71*	0.1
COc1ccc(-c2nnn(Cc3nn[nH]n3)n2)cc1OC	0.4	1	20	58*	0.8
CC(Oc1ccc(C(C)(C)C)cc1)c1ccnc2nc(/N=C/N(C)C)nn12 (stereo not drawn)	0.9	-0.85	6	13	0.9
COc1cccc(C2=CC(c3ccc(N(C)C)cc3)n3nnnc3N2)c1 (stereo not drawn)	1.1	-0.48	-11	-9	1.1
COc1cccc(N2C(N)=NC(N)=NC2(C)C)c1	0.9	-0.88	7	12	0.9
O=C(NCc1ccco1)c1ccccc1NS(=O)(=O)c1ccc2c(c1)OCCO2	1.6	.	56*	-61	0.4
CCCc1ccc(S(=O)(=O)NCCc2ccncc2)cc1	0	-2.1	99*	98*	0
O=S(=O)(Cc1ccccc1)N1CCN(Cc2ccc3c(c2)OCO3)CC1	0.5	0.023	91*	54*	0.1
CCOC(=O)C(NC(=O)c1ccc(OC)cc1)(N1CCOCC1)C(F)(F)F (stereo not drawn)	0.4	2	35	63*	0.7
COc1cc2c(cc1OC)C(C(=O)N1CCN(c3ccccc3)CC1)C(c1cccs1)N(C)C2=O (stereo not drawn)	0.9	-0.15	12	7	0.9
COc1ccc(CNc2nc(NCc3ccc(OC)c(OC)c3)n(C(=O)c3cccs3)n2)cc1OC	0.3	-0.13	27	71*	0.7
O=C(c1ccccc1)c1ccc(N2CCNCC2)cc1	0.6	0.96	77*	44	0.2
